Compounds without any hit were thinned out: in the full panel of roughly 83,000, 20% have a hit.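 The test compound was applied at a single concentration to cells in 96-well plates for 48 hours, and percent growth was recorded.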 Values without a mark were called inactive. The source made the active and inactive calls. The calls were made as follows: active = growth percent below 10; inactive = the rest.
What follows are compounds tested on MDA-MB-468 breast (assay: NCI-60 one-dose screen, 48 h (100 = growth as untreated, 0 = no growth, -100 = all killed)). Conditions: 10 µM unless noted.

**Q.** With `Oc1ccccc1-c1nc2ccccn2c1NCCN1CCOCC1` as the compound, how does the growth read?
**A.** 109%

**Q.** How did the growth turn out when `CS(=O)(=O)c1nccc(-c2c(-c3cccc(O)c3)nc3sccn23)n1` was run?
**A.** 60.1%

**Q.** For `CCN(c1ccccc1)S(=O)(=O)c1cc([N+](=O)[O-])ccc1Cl`, which growth is on record?
**A.** -4.6% (active)

**Q.** With `C/C(=N\O)C1(O)CCCCC1` as the compound, how does the growth read?
**A.** -9.98% (active)

**Q.** `Cc1cn(-c2nc3c(c(NCc4ccccc4)n2)COCC3)c2cccc(C(N)=O)c12` was tested. Which growth did it give?
**A.** 114% [0.5 µM]

**Q.** Which growth does the source give for `Cc1n[nH]c(C)c1-c1c(C)n[nH]c1C` here?
**A.** -0.751% (active)

**Q.** `C#C[C@]1(O)CC[C@H]2[C@@H]3CC=C4c5sc(-c6ccc7c(c6)OCO7)nc5CC[C@]4(C)[C@H]3CC[C@@]21C` was tested. Which growth did it give?
**A.** 51.5%

**Q.** How did the growth turn out when `Cn1cc(-c2nc(-c3cn(C)c4ncccc34)cs2)c2cc(F)ccc21` was run?
**A.** -8.46% (active)

**Q.** For `O=C(/C=C/c1cn(-c2ccccc2)nc1-c1ccc(Cl)cc1)c1ccc(F)cc1`, which growth is on record?
**A.** 100%

**Q.** How did the growth turn out when `Cn1cc(-c2cnn3c(N)c(Br)c([C@@H]4CCCNC4)nc23)cn1` was run?
**A.** 67.5%

**Q.** Which growth does the source give for `O=C(CN1CCOCC1)Nc1nc(-c2cc3ccccc3oc2=O)cs1` here?
**A.** 107%

**Q.** Which growth does the source give for `COc1ccc(/C=C2\COc3ccc(O)c(O)c3C2=O)c(OC)c1OC` here?
**A.** 7.7% (active)

**Q.** With `N#CN1CC[C@H](C(=O)Nc2cc3cc(C(N)=O)ccc3cn2)C1` as the compound, how does the growth read?
**A.** -46.2% (active)

**Q.** For `O=C1c2cc3c(cc2-c2c1c1ccc(F)cc1c(=O)n2CCCNCCO)OCO3`, which growth is on record?
**A.** -70.8% (active)

**Q.** Which growth does the source give for `COc1ccc(C2CC(c3ccccc3)=NN2C(=O)c2cc(OC)c(OC)c(OC)c2)cc1O` (stereo not given) here?
**A.** 41.3%

Source: PubChem BioAssay (NCI)
